Out of some 63,000 compounds screened, about 1,100 (1.7%) were called active. The full list was thinned out, with actives kept by preference. Results with a measured potency or affinity are listed apart. Unmarked numbers belong to inactive results. Cut-off read from the data, not from the text of the source: active = cytotoxicity above about 50%; inactive = the rest.
Experiment: HPDE-C7 pancreatic duct cell viability loss – fluorescence, HTS (AID 430);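 note: cells exposed to compound for 48 hours before viability readout; 0% = vehicle and 100% = reference cytotoxic drug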
Conditions: HPDE-C7 pancreatic duct cells viability, at 10 µM, stronger effect = higher value

SMILES | cytotoxicity
O=C(COC(=O)CCOc1ccccc1)Nc1ccc(Cl)cn1 | 0.1%
CCOC(=O)C1=C(N)n2c(s/c(=C\c3ccco3)c2=O)=C(C(=O)OC(C)C)C1c1ccco1 (stereo not drawn) | -11.9%
Cn1c(N2CCCCC2)nc2c1c(=O)n(Cc1cccc(Br)c1)c(=O)n2C | -15.8%
CC1CC(C)CN(C(=O)c2cn(C)c3ccc(S(=O)(=O)N(C)C)cc3c2=O)C1 (stereo not drawn) | 0.8%
CCCCOc1ccccc1C1CC(=O)NC2=C1C(=O)CCC2 (stereo not drawn) | 71.2% (active)
CCOC(=O)N1CCN(C(=O)c2ccc3c(=O)n(Cc4ccc(OC)cc4)c(=S)[nH]c3c2)CC1 | -14.8%
CCC(C)N(C(=O)COC(=O)c1cn(CC)c2nc(C)ccc2c1=O)C1CCS(=O)(=O)C1 (stereo not drawn) | -10.6%
Cc1cccc(N2CCN(C(=O)c3ccncc3)CC2)c1C | 34.4%
COc1ccc2[nH]c(=O)c(CN(C3CCCCC3)C(c3nnnn3Cc3ccco3)C(C)C)cc2c1 (stereo not drawn) | 21.5%
Cc1ccc(N2CCN(CCc3nc4cc(NS(C)(=O)=O)ccc4n3C)CC2)cc1 | -22.1%
CCCN(CC1CC1)C(=O)Nc1ccccc1C | -9.7%
CCCOc1ccc2ccccc2c1/C=N/n1c(C)nnc1-n1nc(C)cc1C | 41.9%
Cc1cc(C)n(-c2nnc(C)n2/N=C/c2cc(Br)ccc2OCc2ccccc2)n1 | 57.6% (active)
O=C(Nc1ccc(Cl)cc1)c1cc2nc(-c3ccco3)cc(C(F)(F)F)n2n1 | 66.2% (active)
CCCOc1ccccc1C1CC(=O)NC2=C1C(=O)CCC2 (stereo not drawn) | 47.3%
CCc1nnc(NC(=O)c2cccc(OC)c2)s1 | -1.7%
C=CCn1c(N)c(C(=O)OC(C)(C)C)c2nc3ccccc3nc21 | 8.7%
CCOC(=O)C(C)Oc1cccc2c(=O)n(CC(=O)NCc3ccc4c(c3)OCO4)ccc12 (stereo not drawn) | 53% (active)
CCOc1ccccc1NC(=O)CSc1nccn1-c1ccccc1 | -12.5%
Cc1ccc(S(=O)(=O)N(CC(=O)O)Cc2ccccc2)cc1 | -7.6%
C/C=C/COC(=O)c1[nH]c2c(c1C)C(=O)CC(c1ccco1)C2 (stereo not drawn) | 63.7% (active)

SMILES | cytotoxicity
CCOc1cc2c(C#N)c(N3CCOCC3)nc(N)c2c(N)n1 | 23%
CCCc1nc(SCC(=O)N2CCc3ccccc32)c2c(=O)n(C)c(=O)n(C)c2n1 | 5.3%
C(=C\c1ccccc1)/CN1CCN(C(c2ccccc2)c2ccccc2)CC1 | 13%
CCOc1cccc(C(=O)Nc2ccc(N3CCN(S(C)(=O)=O)CC3)cc2)c1 | -6.2%
Cc1cc(C)n(-c2c(F)c(F)c(CN3CCOCC3)c(F)c2F)n1 | -4.7%
Cc1oc2ccc(OC(=O)N3CCOCC3)cc2c1C(=O)OC(C)C | -25.5%
CC1=CC(=C(C#N)c2nc3ccccc3s2)C=C(C)N1Cc1ccco1 | 10.5%
CCSc1nnc(NC(=O)c2cc3c(s2)CCCC3)s1 | 7.4%
O=c1[nH]c(CN2CCc3ccccc3C2)nc2ccccc12 | 3.3%
CC(C)CC(=O)Nc1ccc(-c2cn3ccsc3n2)cc1 | 51.9% (active)
COc1ccc(NC(=O)C(Cc2ccccc2)NC(=O)c2ccco2)cc1OC (stereo not drawn) | -0.4%
Cc1ccc2cc(CN(Cc3ccccc3)Cc3nnnn3C3CCCC3)c(=O)[nH]c2c1 | 53.3% (active)
Cc1ccnc(NC(=O)C2CCN(S(=O)(=O)c3cccc4nsnc34)CC2)c1 | -8.3%
CCOC(=O)c1c(C)oc2ccc(NS(=O)(=O)c3ccc4c5c(cccc35)C(=O)N4)cc12 | 64.4% (active)
Cn1c(=O)c2c(SC3CCCC3)nc(CC(C)(C)C)nc2n(C)c1=O | -9%
c1ccc(CSc2nnc(-c3c[nH]c4ccccc34)o2)cc1 | -3.6%
COc1ccc(N(CC(=O)N2CCc3ccccc3C2)S(=O)(=O)c2c(C)[nH]c(=O)[nH]c2=O)cc1 | -21.6%
Clc1c(CSc2nc3ccccc3o2)nc2sccn12 | 13.8%
COc1ccc(N2CC(O)=C(c3nc4ccccc4s3)C2=N)cc1 | 5.8%
N#Cc1c(SCc2ccccc2)nc(N2CCOCC2)c2c1CCCC2 | 8.3%
N#CCCCN1C(=O)C(O)(CC(=O)c2ccc3c(c2)OCCO3)c2ccccc21 (stereo not drawn) | -27.8%

SMILES | cytotoxicity
CC1CCCCC1NC(=O)C1CCN(S(=O)(=O)c2ccc3c(c2)CCC(=O)N3)CC1 (stereo not drawn) | -18.5%
O=S(=O)(c1cccc2nsnc12)N1CCN(c2ncccn2)CC1 | -8.5%
O=C(c1cc2ccccc2oc1=O)N1CCSC1c1ccco1 (stereo not drawn) | 4.9%
OCCN(CC(O)Cn1ccc2ccccc21)CC(O)Cn1ccc2ccccc21 (stereo not drawn) | -4.1%
O=C(CC1SC(=Nc2ccccc2)N(CCCCO)C1=O)NCc1ccccc1 (stereo not drawn) | -10.8%
CC1CCCCN1CCn1cnc2c([nH]c3ccccc32)c1=O (stereo not drawn) | -2.1%
c1ccc2c(c1)[nH]c1c(N3CCCC3)ncnc12 | 0%
Cc1ccc(SCc2cn3c(C)csc3n2)cc1 | -10.2%
Cc1nnc2sc(-c3cc4ccccc4o3)nn12 | 5.6%
CCOC(=O)c1sc(NC(=O)CSc2nnnn2-c2ccccc2)nc1C | -4.9%
C=CCn1c(NC(=O)c2ccccc2Cl)c(C#N)c2nc3ccccc3nc21 | 17.3%
Cc1nc2ccccc2c(=O)n1/N=C/c1c(O)ccc2oc3c(c12)CCCC3 | 63% (active)
COc1ccc(-c2nnc3ccc(SCC(=O)N4CCN(c5ccccc5)CC4)nn23)cc1 | -6.6%
Cc1nc2sc3c(c2c(=O)o1)CCC3 | 4.8%
COc1ccc(C2C=C(c3ccccc3)Nc3nnnn32)cc1 (stereo not drawn) | -3.3%
CCOC(=O)c1[nH]c2ccc(OC)cc2c1NC(=O)C(C)N1CCSCC1 (stereo not drawn) | 19.3%
CCOC(=O)CSc1nc2ccccc2c(=O)n1CCCCCC(=O)NCc1ccco1 | -23.3%
Cc1ccc(S(=O)(=O)C(C#N)c2nc3ccccc3nc2N2CCC(C)CC2)cc1 (stereo not drawn) | 5.7%
CCOC(=O)c1sc2nc(NC(=O)C(C)(C)C)sc2c1C | 1.8%
CCN(CC)CCNC(=O)c1c(C)oc2cc(Br)c(OC)cc12 | 1.8%
CCCOc1c(OC)cccc1C1CC(=O)Nc2cc3c(cc21)OCO3 (stereo not drawn) | 12.7%

Source: PubChem BioAssay AID430 (Sanford-Burnham Center for Chemical Genomics, 2006)
